The source of these data is PubChem BioAssay AID1345082 (National Center for Advancing Translational Sciences (NCATS), 2018).

Structures are written as SMILES. Among all 94,000 compounds or so, about 4,000 (4.3%) were called active. Entries that show only a call come without a potency. Not shown: some 29% with an inconclusive outcome. The sample holds actives, similar compounds and a random draw of the others, so the mix is not that of the screen. Calls follow the shape of the dose curve; as a rule, active = well fitted inhibition curve with a large enough effect; inconclusive = small, poorly fitted or top-dose-only effect; inactive = no such curve, though single readings can be large or run the other way.
Potency is read from the fitted curve at half-maximal effect.

The test can be described thus: Cytotoxic Profiling in NIH 3T3 Cell Line of Diverse Libraries Using Quantitative High-Throughput Screening. Also: nearly all actives have a fitted effect of over 55% in size. The following applies: NIH 3T3 viability, CellTiter-Glo ATP luminescence, 48-72 h; series mostly up to 96.7 µM. The method in brief: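 NIH 3T3 cells at 400 cells/well received 23 nL of compound by pintool and were incubated 48 or 72 h at 37 °C. Viability was read as ATP-coupled CellTiter-Glo luminescence.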
For the compound `COCC(=O)NCCC1CCN(C(=O)Nc2cc(F)cc(F)c2)CC1`, the Potency result was “inactive”. As for `C[S+](=O)([O-])N1CCC2(C1)N=C(c1ccccn1)C(=O)N2` (stereo not drawn), the entry is “inactive”. Next, `O=C1NC(=NC2CCCCC2)C2(CCCN([S+](=O)([O-])c3ccccc3)C2)N1c1cc(F)cc(F)c1` (stereo not drawn): “inactive”; `CC(C)(C)c1coc([C@@H]2COCCN2Cc2ccc(F)cc2)n1`: “inactive”; `COc1ccc(C(=O)N2CCC(C(=O)N3CCC(N4CCOCC4=O)CC3)CC2)cc1`: “inactive”. As for `CCc1ccccc1S(=O)(=O)N1CCN(C2(CC)CCN(C(=O)C(C)C)C2)CC1` (stereo not drawn), the Potency result is “inactive”.

`Cc1oc2ccn(Cc3ccccc3F)c(=O)c2c1C(=O)NCCCN1CCCCC1C` (stereo not drawn): the Potency is 39.8 µM (active). Next, `O=C(c1cccc(F)c1)N1CCC(CCOc2ccc(F)cc2)C1` (stereo not drawn): 39.8 µM (active). As for `CN(C)S(=O)(=O)N1CCCOCCNC(=O)[C@@H]2CCC[C@@H]21`, the entry is “inactive”. As for `COc1ccc2cc(-c3[nH]ncc3CN3CCN(c4cccc(C)n4)CC3)ccc2c1`, the figure is 28.2 µM (active); as for `CN(C)CCN(C)C(=O)c1ccc2c(c1)NC(C)(COc1ccc3[nH]ccc3c1)CO2` (stereo not drawn), 79.4 µM (active). `Cc1ccc(C(=O)N2CCC(c3n[nH]c(=O)n3Cc3ccc(F)cc3)CC2)cc1`: the Potency result is “inactive”. Next, `Cc1ccc(S(=O)(=O)Nc2ccc(C)n(CC(=O)NCc3cccc(F)c3)c2=O)cc1`: “inactive”; `Cn1ncc2c(C(=O)NCc3cccnc3)cc(C(C)(C)C)nc21`: 44.7 µM (active); `CCCOCCCNC(=O)c1c(C)noc1-c1cc(OC)c(OC)c(OC)c1`: “inactive”.

Consider `CNC(=O)N1CCc2nc(N3CCOCC3)[nH]c(=O)c2CC1`, for which the Potency result is “inactive”. Next, `O=C(c1nc(-c2cccnc2)c2cnccn12)N1CCN(c2ncccn2)CC1`: “inactive”; `COc1ccc(-c2nc(CN3CCOC(CN)C3)c(C)o2)c2ccccc12` (stereo not drawn): 25.1 µM (active); `Cn1ccnc1CN1CCCC(CCC(=O)Nc2ccccc2F)C1` (stereo not drawn): “inactive”. As for `O=C(C1CCCC1)N1CCCCC1c1nc(C2CC2)n[nH]1` (stereo not drawn), the entry is “inactive”. Next, `COCC(=O)N[C@H]1CO[C@H]2[C@@H]1OC[C@@H]2Nc1nccc(C(C)(C)C)n1`: “inactive”; `N#Cc1cccc(NC(=O)O[C@@H]2CO[C@H]3[C@@H]2OC[C@@H]3Nc2nccc(-c3ccccc3)n2)c1`: 35.5 µM (active). Consider `O=C(CCNc1cnc2cnccn12)NC1CCN(Cc2ccccc2)CC1`, for which the Potency entry was “inactive”. Next, `CC1(C(=O)NCc2ccc3c(c2)OCO3)CCc2cnc(NCc3ccccc3)nc21` (stereo not drawn): 3.16 µM (active). Next, `COc1ccc(C(=O)NC[C@@H]2C=C(C)[C@H](Cc3nnc(-c4cncn4C)o3)C[C@H]2C(C)C)cc1`: 25.1 µM (active). As for `COc1ccc(-c2[nH]nc3ncc(-c4cn[nH]c4)nc23)cc1F`, the entry is “inactive”; as for `Cc1ccc(C2Cn3nnc(-c4noc(-c5ccccc5C)n4)c3CO2)cc1` (stereo not drawn), “inactive”; as for `CCOCCNC(=O)C1CCCCN1Cc1ccc(-c2cc(F)ccc2OC)cc1` (stereo not drawn), 39.8 µM (active).

Consider `COC(=O)[C@@H]1C[C@H](NC(=O)c2cc(OC)nc(OC)n2)CN1C`, for which the Potency result was “inactive”. Next, `CN(Cc1ccccc1)Cc1cn([C@H]2CO[C@H]3[C@@H]2OC[C@@H]3NS(C)(=O)=O)nn1`: “inactive”. Next, `CC(=O)N1CCCN(C(=O)C2CCCCN2Cc2ccc(-c3ccsc3)cc2)CC1` (stereo not drawn): “inactive”. Next, `COc1ccc(-c2ccc3ncc(Nc4cc(F)cc(N5CCOCC5)c4)n3n2)cn1`: “inactive”; `N[C@@H]1CC[C@H](C(=O)N2CCN(CCCOc3ccc(F)cc3)CC2)C1`: “inactive”; `CCNC(=O)N[C@H]1[C@H](O)[C@@H](N(C)CCc2ccccn2)[C@@H]2OC[C@H]1O2`: “inactive”.

As for `CC(C)(C)c1nc(C(=O)N2CCOCC2)n2ccccc12`, the Potency result is “inactive”. As for `Cc1cc(C(=O)N2CC[C@@H]3CN(Cc4ccccc4)[C@@H]3C2)nn1C`, the entry is “inactive”; as for `CNC(=O)[C@H]1C[C@H](Oc2cccnc2)CN1C(=O)c1ccccc1`, “inactive”; as for `O=Cc1ccccc1-c1ccc(O)cc1`, 79.4 µM (active). Next, `Cc1nc(N2CCC(NC(=O)C(C)Oc3ccccc3)CC2)cc(C(F)(F)F)n1` (stereo not drawn): “inactive”; `COc1ccccc1-c1ccc(C(=O)O)cc1`: “inactive”; `Cn1cccc1C(=O)N1CCCC(c2nc(-c3ccccc3)no2)CCNC(=O)CC1` (stereo not drawn): “inactive”. Next, `COc1ccc(CNC(=O)NCC2Cn3cccc3CN2C)cc1` (stereo not drawn): “inactive”; `COc1ccccc1CN1CC[C@@H](CO)N(C)c2ncccc2C1`: 35.5 µM (active). In the case of `CCOc1ccc(NC(=O)Cn2c(N3CCOCC3)nc(COC)cc2=O)cc1`, the Potency result is “inactive”. Next, `CC(C)(C)n1nnnc1C1CC2(CCOCC2)C(=O)N1Cc1ccc(F)cc1` (stereo not drawn): “inactive”; `COCCN1CCC(N2CCN(S(=O)(=O)c3ccccc3)CC2)C1=O` (stereo not drawn): “inactive”. As for `COc1ccccc1Oc1ncccc1CNC(=O)c1ccc2n[nH]nc2c1`, the entry is “inactive”; as for `NCC(=O)N1Cc2ccccc2CC2(CCCCN2CC2CCOCC2)C1` (stereo not drawn), “inactive”; as for `O=C(NC1CCN(c2cc(-c3ccccc3)[nH]n2)CC1)c1cccs1`, “inactive”. As for `COc1ccccc1N1CCCc2ncc(C(=O)N3CCCC[C@@H]3c3ccccc3)cc21`, the Potency is 70.8 µM (active). As for `Cn1c([C@H]2CCN(C3CCOCC3)C2)nc2ccccc21`, the entry is “inactive”; as for `O=C(NC1CCC(n2cc(C(=O)N3CCCC3)nn2)CC1)C(c1ccccc1)C1CCCC1` (stereo not drawn), “inactive”; as for `O=C(c1cccs1)N1CCOCC2(CN(Cc3cc(F)cc(F)c3)C2)C1`, “inactive”. As for `O=C(Cc1ccc(F)cc1)NC1CCN(c2nc3ncccc3o2)C1` (stereo not drawn), the entry is “inactive”; as for `O=C(NCCn1cnc2ccccc2c1=O)C1CC(=O)N(c2n[nH]c3ccccc23)C1` (stereo not drawn), “inactive”. Next, `CC(C)c1ccccc1NC(=O)Cn1cccc1-c1nc(-c2ccccc2)no1`: “inactive”. For `CC(C)C[C@@H]1N[C@H](C(=O)NC(C)C)Cc2c[nH]c3cccc1c23`, the Potency is 100 µM (active). As for `Cc1cc(=O)n(CC(=O)Nc2cccc(Cl)c2C)c(N2CCc3ccccc3C2)n1`, the entry is “inactive”; as for `COCCOCc1nc(C2CCN(C(=O)c3ccncc3)CC2)no1`, “inactive”. As for `CCC(=O)N1Cc2ccccc2CC2(CCN(Cc3ccc(OC)cc3)C2)C1` (stereo not drawn), the entry is “inactive”; as for `Clc1ccc(-c2nnc3n2CCN(Cc2cccc4ccccc24)C3)cc1`, “inactive”. As for `O=C1CCN(C(=O)c2ccc3ccccc3n2)CCCCCCN1`, the entry is “inactive”; as for `CCN1CCN(CCNC(=O)C2Cn3cccc3C(=O)N2Cc2cccnc2)CC1` (stereo not drawn), “inactive”. Turning to `Cc1cnc(C2CCC2)n1CCNS(=O)(=O)c1cc(F)ccc1F`, the Potency result is “inactive”.

Regarding `Cc1ncc(C(=O)N2C[C@@H](C(=O)O)[C@H](c3ccc4c(c3)OCO4)C2)c(C)n1`, the Potency entry is “inactive”.

`Cc1c[nH]c(CN2CCCC(CCc3ccc(F)cc3F)C2)c(C)c1=O` (stereo not drawn): the Potency was 50.1 µM (active). Next, `CCOc1ccccc1CN1CCc2nc(N3CCN(C)CC3)[nH]c(=O)c2CC1`: “inactive”; `CC(C)OCCCNC(=O)C1Cn2cccc2C(=O)N1C` (stereo not drawn): “inactive”.

Turning to `Cc1cccc(-c2cc(C3CCN(S(=O)(=O)c4ccc(C#N)cc4)CC3)[nH]n2)c1`, the Potency was 14.1 µM (active).

Consider `O=C(C1CCCCN1Cc1ccc(-c2cccs2)cc1)N1CCOCC1` (stereo not drawn), for which the Potency result is “inactive”.

As for `COCC1CN(C(C)=O)CC12CCN(C(=O)C1CC=CCC1)CC2` (stereo not drawn), the Potency result is “inactive”. Next, `O=C(CCCc1ccccc1)Nc1ccnn1C1CCN(C(=O)CCn2cncn2)CC1`: “inactive”; `Fc1ccc(CN2CC[C@H](c3nnc(-c4ccccc4F)o3)C2)cc1`: “inactive”; `CSc1ccc(-c2cccc(CN3CCC(N[S+](=O)([O-])c4cccs4)CC3)c2)cc1`: 12.6 µM (active). With `O=C(CCc1conc1-c1ccccc1)NCc1ccco1`, the Potency entry is “inactive”. Next, `COc1ccc(CN2CCc3oc(C)c(C(=O)NCCN4CCCC4)c3C2)cc1`: “inactive”. As to `CCn1ccc(C(=O)NC2CCCN(c3cc(-c4ccc(F)cc4)[nH]n3)C2)n1` (stereo not drawn), the Potency result was “inactive”. Next, `CN(C)C[C@@H]1CN(S(C)(=O)=O)C[C@H]1NC(=O)c1cccc(F)c1`: “inactive”; `Cc1cccc(Nc2nc(N)nc(CN3CCC4(CC3)OCCCC4O)n2)c1` (stereo not drawn): “inactive”. Next, `O=C(C[C@@H]1O[C@H](CNC(=O)C2CC2)[C@@H](O)[C@H]1O)NCCN1CCOCC1`: “inactive”; `Cn1cc(CN2CC[C@H](c3nnc(-c4cccnc4)o3)C2)c2ccccc21`: “inactive”; `c1ccc(CO[C@@H]2CO[C@H]3[C@@H]2OC[C@@H]3n2nnnc2SCc2ccco2)cc1`: 89.1 µM (active). On to `CN(Cc1nccn1C)C(=O)c1cc(CN2CCC(Cc3ccccc3)CC2)on1`, for which the Potency entry is “inactive”. As for `CCc1nc2c(c(-c3ccc(OC)cc3)n1)CCN(CC1CCCCC1)CC2`, the entry is “inactive”.

Regarding `CCOC(=O)N1CCC(=O)N(Cc2ccccc2)Cc2cc(OC)ccc21`, the Potency entry is “inactive”. Next, `O=C(Cn1nc2c(cc1=O)CCCC2)NC1CCCc2c1[nH]c1c(Cl)cccc21` (stereo not drawn): “inactive”. Next, `O=C1NCc2ccccc2CC12CCN(Cc1ccc(CO)o1)C2` (stereo not drawn): “inactive”; `COc1cccc(-c2cc(C(=O)Nc3cccc(Cl)c3)c3cnn(C)c3n2)c1`: “inactive”.

`Cc1ccc(F)cc1S(=O)(=O)N1CCn2c(nn(CC3CC3)c2=O)C1`: the Potency entry was “inactive”. Next, `Nc1nc(CCCNC(=O)C2NCCc3[nH]cnc32)cs1` (stereo not drawn): “inactive”. Next, `O=[S+]([O-])(c1cccc(C(F)(F)F)c1)N1CCC2(CCN(CCc3ccccc3)c3ccccc3O2)CC1`: “inactive”; `Cc1ccc(C)c(NC(=O)C2CC(=O)N(c3n[nH]c4cc(Br)ccc34)C2)c1` (stereo not drawn): “inactive”. As to `O=C1CC(c2ccccc2)N(C(=O)CNC(=O)C2CCC2)CCCCCN1` (stereo not drawn), the Potency entry is “inactive”.
